Source: PubChem BioAssay
PLK1 PBD block: inhibitors of human PLK1 polo-box domain binding; P53350; Plk1 PBD binding of FITC phosphopeptide, fluorescence polarization; Potency, µM, hits mostly inhibitors; hit rate 2.8% among 360,000; AID 720504; note: series mostly up to about 57 µM; nearly all actives have a fitted effect of over 65% in size
KAT2A inh: blocks human GCN5L2 histone acetyltransferase. Q92830. GCN5L2 HAT assay, ThioGlo1 CoA-SH fluorescence. Potency, µM (doses to about 58.9 µM), actives largely listed as inhibitors. hit rate 0.21% among 390,000
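GCN5L2 (20 nM) in 50mM HEPES pH 7.5, 0.1mM EDTA, 0.01% Tween-20 preincubated 15 min with compounds at room temperature. Reaction started with H3(1-25) 75uM, acetyl-CoA 70uM, ThioGlo1 50uM; CoA-thiol fluorescence (Ex340/Em540) read at 0 and 20 min.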
VDR inhibitor: blocks the human vitamin D receptor; P11473; Potency, µM, actives largely listed as inhibitors; AID 504847; hit rate 0.93% among 400,000; VDR-SRC2-3 peptide fluorescence polarization, 2 h
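Inhibition of the VDR/SRC2-3 peptide interaction is quantified by fluorescence polarization. Compounds (23 nl, pintool) incubate with the reagents for 2 hours at ambient room temperature.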
PI4K2A block: PI4K2A (human) kinase inhibition; purified PI4K2A, ADP-Glo luminescence, 1 h; active compounds read low; activity change, negative = inhibition, % at 76.9 µM; hit rate 0.13% among 420,000; Q9BTU6; in the data active = activity change below about -50%; inconclusive = mostly about -30% to -49%
Target sequence (Q9BTU6 whole entry, looked up): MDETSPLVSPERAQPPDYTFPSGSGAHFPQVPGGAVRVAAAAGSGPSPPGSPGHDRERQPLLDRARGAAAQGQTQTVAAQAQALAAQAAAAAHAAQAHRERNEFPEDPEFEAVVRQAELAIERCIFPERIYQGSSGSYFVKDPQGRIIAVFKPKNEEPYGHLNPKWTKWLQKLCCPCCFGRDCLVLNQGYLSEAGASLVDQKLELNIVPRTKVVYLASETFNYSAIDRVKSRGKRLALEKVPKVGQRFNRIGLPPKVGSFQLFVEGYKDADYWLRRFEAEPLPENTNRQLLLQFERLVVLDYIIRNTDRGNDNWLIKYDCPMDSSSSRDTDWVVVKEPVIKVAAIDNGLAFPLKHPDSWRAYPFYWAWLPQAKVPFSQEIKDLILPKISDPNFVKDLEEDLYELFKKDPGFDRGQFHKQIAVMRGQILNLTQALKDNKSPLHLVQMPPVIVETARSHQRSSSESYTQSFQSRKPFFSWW
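Compounds are screened against recombinant PI4K2A using PI as substrate and ATP, the latter dispensed at 300 microM. Reactions run one hour at ambient temperature before ADP-Glo detection; full inhibition defined by wells lacking enzyme.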
GLS inhibitor: inhibitors of human glutaminase (GLS). O94925. GLS enzymatic activity, qHTS titration. Potency, µM (top dose mostly 45.5 µM), most hits filed as inhibitors. hit rate 0.21% among 410,000. AID 624170
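Human kidney-isoform GLS in 45 mM KH2PO4 pH 8.2, 0.02% Tween-20, with compound, started with 1mM L-Glutamine (added stock). Glutamate oxidase/HRP/Amplex red coupled fluorescence read at start and after 30 min at RT.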
USP1-UAF1 confirm: blocks human USP1/UAF1 cleavage of Ub-Rhodamine | shares compounds with VDR inhibitor | Ub-Rhodamine cleavage, fluorescence kinetic read | Potency, µM (titrated, usually from 114 µM), usual class: inhibitors | hit rate 50% among 50
VDR inh confirm: confirmation of human vitamin D receptor inhibitors; shares compounds with VDR inhibitor; VDR-coactivator inhibition assay, qHTS confirmation; Potency, µM, hits mostly inhibitors; hit rate 89% among 840
VDR FP: confirmation of human VDR-coactivator binding inhibitors, fluorescein label; VDR-coactivator binding, fluorescein fluorescence polarization; hit rate 48% among 840; Potency, µM (titrated, usually from 57.1 µM), most hits filed as inhibitors; shares compounds with VDR inhibitor
VDR bla: inhibits human VDR in beta-lactamase reporter cells; VDR beta-lactamase reporter cells, FRET ratio; cells co-treated with VDR agonist LG190178; AID 602202; hit rate 23% among 840; Potency, µM (top dose mostly 46.1 µM), most hits filed as inhibitors; shares compounds with VDR inhibitor
VDR cytotox: counter-screen for vitamin D receptor inhibitors: cytotoxicity | AID 602204 | cytotoxicity counter-screen, cell viability, qHTS | Potency, µM (doses to about 48.3 µM), actives largely listed as cytotoxic | hit rate 18% among 840 | shares compounds with VDR inhibitor; note: nearly all actives have a fitted effect of over 75% in size
Each line names hits and unclear results; the compound was inactive in the other large screens (follow-up assays come after a bar, where shown). Rows were chosen to be rich in hits. Some 3.1% of all compounds tested hit in one or more screens of this group. Unless noted, calls come from the whole dose curve; as a rule, active = well fitted curve in the direction sought with a large enough effect; inconclusive = small, poorly fitted or top-dose-only effect, or another doubt; inactive = no such curve, though single readings can be large; an effect the other way counts as inactive or inconclusive.

C=CCN1C(=O)/C(=C/c2ccc(Br)s2)C(=O)NC1=S	PLK1 PBD block 1.34µM, VDR inhibitor 20µM | VDR inh confirm 4.23 | VDR FP inactive | VDR bla inconclusive | VDR cytotox inactive
COc1ccc(-n2c(=S)[nH]c3c(sc(=S)n3-c3ccccc3)c2=O)c(OC)c1	PLK1 PBD block 2.38µM, VDR inhibitor 35.5µM | VDR inh confirm 3.36 | VDR FP inconclusive | VDR bla inactive | VDR cytotox inactive
CN1C(=O)/C(=C/c2ccc(Cl)s2)C(=O)NC1=S	PLK1 PBD block 1.5µM, VDR inhibitor 20µM | VDR inh confirm 6.7 | VDR FP inconclusive | VDR bla inconclusive | VDR cytotox inactive
C/C(=C\c1ccc(N(C)C)cc1)[N+](=O)[O-]	PLK1 PBD block inconclusive, VDR inhibitor 20µM | VDR inh confirm 6.7 | VDR FP inconclusive | VDR bla inactive | VDR cytotox inconclusive
CC(C)[C@@]1(NC(=O)[C@H]2C[C@H]3c4cccc5[nH]cc(c45)C[C@@H]3N(C)C2)O[C@]2(O)[C@H]3CCCN3C(=O)CN2C1=O (tested in a mixture with another compound)	none (no result: PLK1 PBD block, KAT2A inh, VDR inhibitor, PI4K2A block)
O=c1[nH]c2ccccc2n1C1CCN(CCCC(c2ccc(F)cc2)c2ccc(F)cc2)CC1	VDR inhibitor inconclusive | USP1-UAF1 confirm inconclusive
Nc1ccc(C2(c3ccc(N)cc3)c3ccccc3-c3ccccc32)cc1	VDR inhibitor inconclusive
CCOC(=O)c1c(NS(=O)(=O)c2ccccc2)n(CCCOC)c2nc3ccccc3nc12	KAT2A inh 22.4µM, VDR inhibitor inconclusive, PI4K2A block inconclusive | VDR inh confirm 2.51 | VDR FP 2.24µM | VDR bla inactive | VDR cytotox inactive
CN1C(=O)C(=Cc2ccccc2Oc2ccc(Cl)cc2)C(=O)N(C)C1=O	PLK1 PBD block 4.74µM, VDR inhibitor 28.2µM | VDR inh confirm 16.8 | VDR FP 17.8µM | VDR bla inactive | VDR cytotox inactive
NC(=O)c1cn(C2CCCCC2)c2ccccc2c1=O	none
CC(C)C[C@H]1C(=O)N2CCC[C@@H]2[C@]2(O)O[C@](NC(=O)[C@H]3C=C4c5cccc6[nH]c(Br)c(c56)C[C@H]4N(C)C3)(C(C)C)C(=O)N12	none (no result: PLK1 PBD block, PI4K2A block, GLS inhibitor)
CC[C@H]1C[C@@H]2C[C@H]3c4[nH]c5ccc(OC)cc5c4CCN(C2)[C@@H]13	none (no result: PLK1 PBD block, KAT2A inh, VDR inhibitor, GLS inhibitor)
O=C1C(=O)c2ccccc2-c2ccccc21	VDR inhibitor 10µM, PI4K2A block inconclusive | VDR inh confirm 5.97 | VDR FP 3.16µM | VDR bla 3.66µM | VDR cytotox 1.78µM
Cc1cc(/C=C2\C(=O)NC(=O)N(Cc3ccco3)C2=O)c(C)n1-c1ccc(C(=O)O)cc1	PLK1 PBD block inconclusive
CN1CCc2cc(O)cc3c2C1Cc1ccc(O)c(O)c1-3 (centres undefined)	none (no result: PLK1 PBD block, PI4K2A block, GLS inhibitor)
COc1cc([C@@H]2c3cc4c(c(O)c3C[C@H]3COC(=O)[C@@H]32)OCO4)cc(OC)c1OC	none (no result: PLK1 PBD block, KAT2A inh, PI4K2A block, GLS inhibitor)
CN(C)c1ccc(/C=C/[N+](=O)[O-])cc1	VDR inhibitor inconclusive | VDR inh confirm inconclusive | VDR FP inactive | VDR bla inactive | VDR cytotox inactive
CC(C)CNC(=O)c1c(N)n(Cc2ccc3c(c2)OCO3)c2nc3ccccc3nc12	none
C=CCC1(C(C)CCC)C(=O)NC(=O)NC1=O (centres undefined)	none (no result: PLK1 PBD block, KAT2A inh, VDR inhibitor, PI4K2A block)
